Measurements reported in PubChem BioAssay.
Values joined by “and” are separate entries in the source; they are usually repeats but may differ in a detail not shown here. Identical values can stand only once. Some structures have more than one record in an assay (separate samples or runs), and their calls can disagree. Active and inactive are the calls of the source.

Assay: S. cerevisiae growth modulation with rapamycin, primary screen, strain BY4716, OD600, 96 h (AID 1091); further: test concentration not given here
Conditions: higher = more signal, called active from +8 up or from −8 down

z-score, inactive:
C=CCN(C(=O)C1N(C(C)(C)CO)C(=O)C2C(C(=O)O)C3C=CC21O3)c1ccc(OC)cc1 (stereo not drawn) 0.558 and 0.921
C[N+](C)(C)CCCCNC(=O)[C@@H]1C[C@@H]2C(=O)N[C@@H](CCCC[N+](C)(C)C)C(=O)N2[C@@H]1c1cccc(OCCO)c1 -0.483 and -1.92
CCCC[C@@H]1CN2[C@@H](CC[C@@H](C)[C@@H]2c2ccc(Br)cc2)C(=O)O1 -0.278 and 0.42
CCN1C(=O)[C@H]2[C@H]3[C@H](O)[C@H](O)CC(=NOC)[C@@H]3CC[C@H]2C1=O -0.495
C=C[C@H](OC)[C@@H](O)c1ccc(OCCO)cc1 0.573 and 0.329
COC(=O)C1=C(C)N(Cc2ccccc2)[C@]23O[C@](C(=O)OC)(C(=O)N2[C@@H]1c1ccccc1)[C@@H](c1ccccc1)[C@@H]3C(=O)c1ccccc1 -1.82 and -0.776
CCOC(=O)[C@@H]1CC=C2CC1C(=O)N1CCC[C@@H]1[C@H]2O[Si](C)(C)C(C)(C)C (stereo partly drawn) 0.119 and -1.52
CCOC(=O)[C@@H]1CC2O[C@]23C[C@@H]1C(=O)N1CCC[C@@H]1[C@H]3O[Si](C)(C)C(C)(C)C (stereo partly drawn) -0.435 and -0.321
Cc1ccc(S(=O)(=O)OC[C@@H]2CN3[C@@H](CC[C@@H](C)[C@@H]3c3ccc(Br)cc3)C(=O)O2)cc1 -0.182 and 0.777
COC(=O)C1=C(C)N(Cc2ccccc2)[C@]23O[C@](C(=O)OC)(C(=O)N2[C@@H]1c1ccccc1)[C@H]1C(=O)N(c2ccccc2)C(=O)[C@H]13 -0.558 and 0.264
C[N+](C)(C)CCCCCCNC(=O)[C@H]1C[C@H]2C(=O)N[C@@H](CCCC[N+](C)(C)C)C(=O)N2[C@H]1c1ccc(O)cc1 0.122 and 0.411
Cc1ccc(S(=O)(=O)N[C@@H]2COC(=O)CC=C[C@@H](C)[C@@H]3C=C[C@H](O)[C@@H](COC(=O)CC=C[C@H]2C)O3)cc1 -0.564 and -0.784
CCCNC(=O)OC[C@H]1O[C@H](CCON=C(C)CCC(=O)OC[C@H]2O[C@H](C#Cc3ccccc3)C=C[C@@H]2Oc2ccc(C)cc2)C=C[C@@H]1Oc1ccc(OC)cc1 0.794
C=CCN(CCCC)C(=O)C1N(C(C)(C)CO)C(=O)C2C(C(=O)O)C3C=CC21O3 (stereo not drawn) -0.626 and -0.302
C=C[C@@H](C)[C@H](O)c1ccc(O)c2ccccc12 3.63 and 2.2
C=CCN(Cc1ccccc1)C(=O)C1N(C(C)(C)CO)C(=O)C2C(C(=O)O)C3C=CC21O3 (stereo not drawn) -0.13 and -0.429
C=CC[C@H](O)c1ccc(OCCO)cc1 -0.389 and -1.19
C=CCN(C(=O)C(c1cccs1)N(C(=O)/C=C\C(=O)O)c1ccc(CCO)cc1)c1ccc(OC)cc1 (stereo not drawn) -0.929 and -0.544
C=CC[C@@H](O)c1ccc(OCCO)cc1 -0.121 and -0.238
C=CCN(C(=O)C1N(CCCCCCO)C(=O)C2C(C(=O)O)C3C=CC21O3)c1ccc(OC)cc1 (stereo not drawn) -1.2 and -0.708
Cc1ccc(S(=O)(=O)N[C@H]2COC(=O)[C@@H](C)COC(=O)[C@H](C)NC(=O)CC=C[C@H]2C)cc1 -0.351

z-score, 34.6 (active) and 0.863 (inactive):
COC(=O)C1=C(C)N(Cc2ccccc2)C2=C(C(=O)c3ccccc3)[C@H](c3ccccc3)[C@@](O)(C(=O)OC)C(=O)N2[C@@H]1c1ccccc1

z-score, -1.19 (inactive) and 8.89 (active):
CCOC(=O)c1ccc(NC(=O)O[C@H]2[C@H](OC(=O)Nc3ccccc3)[C@H](OC(=O)Nc3ccccc3)[C@@H](OC)O[C@@H]2CO)cc1
